Molecules are shown by their SMILES. Inconclusive results are not listed. A call without a number means that no potency is given here. Calls of active or inactive are those of the source. The call rests on the fitted dose curve; in most records, active means well fitted inhibition curve with a large enough effect; inconclusive means small, poorly fitted or top-dose-only effect; inactive means flat fitted curve, though single readings scatter.
Potency means the concentration at half of the fitted maximal effect.

Chain of Voltage-gated inwardly rectifying potassium channel KCNH2 (Homo sapiens) (Q12809 whole entry, looked up): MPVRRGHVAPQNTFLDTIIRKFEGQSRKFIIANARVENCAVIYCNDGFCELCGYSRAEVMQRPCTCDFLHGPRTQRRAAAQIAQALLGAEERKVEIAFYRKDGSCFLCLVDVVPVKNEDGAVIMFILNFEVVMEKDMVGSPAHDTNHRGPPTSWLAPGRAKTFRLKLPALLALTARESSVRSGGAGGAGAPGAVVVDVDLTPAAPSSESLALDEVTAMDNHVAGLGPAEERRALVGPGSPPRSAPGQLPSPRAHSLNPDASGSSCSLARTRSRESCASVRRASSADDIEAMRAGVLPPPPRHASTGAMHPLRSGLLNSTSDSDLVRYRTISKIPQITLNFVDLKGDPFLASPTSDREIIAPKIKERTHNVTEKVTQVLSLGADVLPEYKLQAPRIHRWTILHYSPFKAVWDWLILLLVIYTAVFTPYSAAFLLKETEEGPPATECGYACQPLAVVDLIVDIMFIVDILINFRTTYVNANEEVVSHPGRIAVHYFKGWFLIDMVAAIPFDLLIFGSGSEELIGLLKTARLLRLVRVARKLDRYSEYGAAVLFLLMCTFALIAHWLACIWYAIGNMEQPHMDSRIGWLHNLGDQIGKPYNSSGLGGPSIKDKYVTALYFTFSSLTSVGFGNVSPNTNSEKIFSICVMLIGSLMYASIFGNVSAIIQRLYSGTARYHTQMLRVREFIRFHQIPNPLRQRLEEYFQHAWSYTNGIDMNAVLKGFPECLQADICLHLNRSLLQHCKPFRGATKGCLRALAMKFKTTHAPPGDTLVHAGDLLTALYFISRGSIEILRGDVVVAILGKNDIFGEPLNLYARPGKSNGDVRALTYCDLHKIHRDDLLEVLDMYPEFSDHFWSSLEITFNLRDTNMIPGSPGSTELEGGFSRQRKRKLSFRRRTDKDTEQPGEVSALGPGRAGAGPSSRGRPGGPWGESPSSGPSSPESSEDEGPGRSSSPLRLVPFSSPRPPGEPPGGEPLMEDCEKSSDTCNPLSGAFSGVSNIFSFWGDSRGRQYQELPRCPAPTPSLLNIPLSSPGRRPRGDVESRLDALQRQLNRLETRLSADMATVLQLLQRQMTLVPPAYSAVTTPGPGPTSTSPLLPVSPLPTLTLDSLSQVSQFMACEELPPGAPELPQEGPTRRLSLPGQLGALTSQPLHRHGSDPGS

The assay has as its target Voltage-gated inwardly rectifying potassium channel KCNH2 (Homo sapiens) (UniProt Q12809). As to the kind of experiment: qHTS Assay for Small Molecule Inhibitors of the Human hERG Channel Activity (AID 588834).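 Further: lower thallium flux fluorescence means stronger hERG block; nearly all actives have a fitted effect of over 50% in size.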 The note with it: U2OS BacMam hERG, FluxOR thallium flux fluorescence; series mostly up to 46.1 µM. In short, it runs like this:
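Kinetic FDSS fluorescence; U2OS + hERG BacMam (~100 virus particles/cell); FluxOR Tl+ flux; ~10 min cpd; AC50 (Hill).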
A general note: In qHTS, concentration-response curves come from the screen itself.
Take `CC(=O)N(O)CCCCCNC(=O)CCC(=O)N(O)CCCCCNC(=O)CCC(=O)N(O)CCCCCN`: the Potency entry was “inactive”. On to `C#C[C@]1(OC(C)=O)CC[C@H]2[C@@H]3CCC4=C[C@@H](OC(C)=O)CC[C@@H]4[C@H]3CC[C@@]21C`, for which the Potency result was “inactive”. For `CCOC(=O)c1cccc(N)c1` the value was “inactive”; for `CN1C(CCl)Nc2cc(Cl)c(S(N)(=O)=O)cc2S1(=O)=O` (centres undefined), “inactive”; for `CC[N+](CC)(CCNC(=O)C(=O)NCC[N+](CC)(CC)Cc1ccccc1Cl)Cc1ccccc1Cl`, “inactive”. With `CCCCC(CC)CN=C(N)NC(N)=NCCCCCCN=C(N)NC(N)=NCC(CC)CCCC` (centres undefined) the entry was “inactive”. For `CN1CCN(C(c2ccccc2)c2ccccc2)CC1` the value was “inactive”. Regarding `CC(=O)c1ccc2c(c1)N(CCCN1CCC(CCO)CC1)c1ccccc1S2`, the Potency is 1.26 µM (active). With `NCCC(O)(P(=O)(O)O)P(=O)(O)O` the entry was “inactive”; with `CCCCN1CCCC1C(=O)Nc1c(C)cc(C)cc1C` (centres undefined), “inactive”. For `CCOC(=O)/C=C(C)/C=C/C=C(C)/C=C/c1c(C)cc(OC)c(C)c1C` the value was “inactive”. For `COc1c2occc2c(OC)c2c(=O)cc(C)oc12` the value was “inactive”. For the compound `CCC(C(=O)OCCN(CC)CC)c1ccccc1` (centres undefined), the Potency result was “inactive”. Regarding `COc1ccc(CN2CCN(C(c3ccc(F)cc3)c3ccc(F)cc3)CC2)c(OC)c1OC`, the Potency was 1.12 µM (active). As to `Cc1c(C)n(CCN(C)C)c2ccc(C(=O)OCCN(C)C)cc12`, the Potency result is “inactive”. In the case of `OCc1ccccc1O`, the Potency result was “inactive”.

For `Cc1c(F)c(N2CCNC(C)C2)cc2c1c(=O)c(C(=O)O)cn2C1CC1` (centres undefined), the Potency entry was “inactive”. With `Cc1cc(O)c(C(C)C)cc1Cl` the entry was “inactive”; with `CCn1cc(C(=O)O)c(=O)c2cnc(N3CCCC3)nc21`, “inactive”; with `NC(CO)(CO)CO`, “inactive”. With `CN=C(NC#N)NCCSCc1csc(N=C(N)N)n1`, the Potency entry is “inactive”.

On to `CCCCOc1cc(C(=O)NCCN(CC)CC)c2ccccc2n1`, for which the Potency was 4.47 µM (active).

`O=C(O)CNC(=O)c1ccccc1`: the Potency entry was “inactive”. Consider `Cc1cccn2c(=O)c(-c3nnn[nH]3)cnc12`, for which the Potency entry was “inactive”. With `Nc1ccc(C(=O)Nc2ccccc2N)cc1` the entry was “inactive”; with `Cc1c(C(N)=O)cc([N+](=O)[O-])cc1[N+](=O)[O-]`, “inactive”; with `COc1cc(-c2ccc(=O)[nH]n2)ccc1OC(F)F`, “inactive”. With `CCCCOc1ccc(C(=O)CCN2CCCCC2)cc1` the figure was 10 µM (active). For `CCCCCCCCCCCCCCNCCO` the value was “inactive”; for `COC(=O)[C@@H]1CC2=CC(=O)CC[C@]2(C)[C@@]23O[C@@H]2C[C@@]2(C)[C@@H](CC[C@@]24CCC(=O)O4)[C@H]13`, “inactive”; for `c1ccc(CNCCNCc2ccccc2)cc1`, “inactive”. Turning to `CCOc1ccc(NC(=O)CC(C)O)cc1` (centres undefined), the Potency entry was “inactive”.

In the case of `OC(CCN1CCCCC1)(c1ccccc1)c1ccccc1`, the Potency is 14.1 µM (active). For `NCCc1ccn[nH]1` the value was “inactive”. With `CCN(CC)CCNC(=O)COc1ccc(Cl)cc1` the figure was 14.1 µM (active); with `O=C(CCN1CCC(c2ccccc2)C1)c1ccc2c(c1)OCCO2` (centres undefined), 15.8 µM (active); with `Cc1c(N(C)CS(=O)(=O)O)c(=O)n(-c2ccccc2)n1C`, “inactive”. For `O=C(COc1ccc(Cl)cc1)N1CCN(Cc2ccc3c(c2)OCO3)CC1` the value was 15.8 µM (active); for `CCN1CCN(c2cc3c(cc2F)c(=O)c(C(=O)O)cn3C2CC2)CC1`, “inactive”.

These data come from PubChem BioAssay (NCATS).
